Experimental findings from PubChem BioAssay are described below.

What is called inhibition is the relative decrease from the control value, in per cent.

A short description of assay [1]: yeast TOR pathway RPL19A-GFP modulators, primary screen, cell-based, S. cerevisiae, multiplex flow cytometry (AID 1862; in the data active = percent of DMSO control GFP below about 86%;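 note: lower values mimic rapamycin by blocking the RPL19A rise seen in DMSO cells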). The settings on record: S. cerevisiae RPL19A-GFP strain, flow cytometry fluorescence, 3 h; at 10 µM; stronger effect = lower value. (In general: In flow cytometry, cells or beads pass a laser one at a time.)
Assay [2] in a line: modulators of MEP2-GFP levels in yeast, primary screen, S. cerevisiae, multiplex flow cytometry (AID 1867).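 Note: median GFP channel fluorescence of barcode-gated MEP2-GFP cells measured by flow cytometry.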 The settings on record: S. cerevisiae MEP2-GFP strain, 3 h, at 10 µM, stronger effect = higher value, 100% means same as DMSO wells.
The nature of assay [3]: modulators of CIT2-GFP expression in yeast, primary screen, S. cerevisiae, GFP fusion, multiplex flow cytometry (AID 1870;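 active = percent response above a set limit, the screen-wide mean plus 3 SD, cut at about 130% in these data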;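 note: barcoded CIT2-GFP strain pooled with four other GFP strains with rapamycin as positive control; median GFP fluorescence per well over plate mean of DMSO wells so 100% = DMSO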). The settings on record: 3 h, at 10 µM, stronger effect = higher value.
The nature of assay [4]: modulators of LAP4-GFP expression in yeast, primary screen, S. cerevisiae, multiplex flow cytometry (AID 1873;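 active = GFP signal, as percent of the solvent control, above the screen mean plus 3 SD, about 149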). The settings on record: 3 h, at 10 µM, stronger effect = higher value.
Assay [5] can be described thus: modulators of AGP1-GFP expression in yeast TOR pathway, primary screen, cell-based, multiplex flow cytometry, S. cerevisiae (AID 1887;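 active = GFP signal above the screen-wide mean plus 3 SD, that is over about 124.5% of the solvent control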;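 note: AGP1-GFP fusion strain of S. cerevisiae within a five-strain barcoded multiplex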). The settings on record: 3 h, at 10 µM, stronger effect = higher value.
A short description of assay [6]: inhibitors of CD8+ T cell-vesicle binding, pilot screen, LFA-1/ICAM-1 modulator project, MLPCN validation set, flow cytometry (AID 2523;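 active = response below a set limit, under 55% cells CD8-positive and vesicle-bound, and CD8 cells' 90th-percentile brightness under 279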;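 for vesicle binding response: mean PE anti-B7-1 fluorescence of CD8+ cells relative to row control; 100% = QL9-loaded vesicles with DMSO vehicle in the same plate row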). The settings on record: 2C mouse CD8+ T cells, at 7 µM, stronger effect = lower value; double positive events: measured here: CD8+/vesicle+ event percentage.
In assay [7] the target is Integrin beta-1 (Homo sapiens) + Integrin alpha-4 (Homo sapiens) (UniProt P13612+P05556). Nature of the assay: inhibition of HUTS-21 binding to VLA-4, pilot screen, VLA-4 allosteric modulator project, U937 cells, HUTS-21 mAb, flow cytometry, validation set (AID 2674;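 active = inhibition above 50%, about 3 SD of the validation set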;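 note: antibody binding induced by the VLA-4 ligand LDV present at three times its Kd; 0% = LDV ligand with antibody and no compound and 100% = antibody without LDV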). The settings on record: HUTS-21 LIBS mAb binding, at 6.7 µM, stronger effect = higher value, binding induced by LDV ligand.
Chain of Integrin beta-1 (Homo sapiens) + Integrin alpha-4 (Homo sapiens) (P05556 whole entry, looked up): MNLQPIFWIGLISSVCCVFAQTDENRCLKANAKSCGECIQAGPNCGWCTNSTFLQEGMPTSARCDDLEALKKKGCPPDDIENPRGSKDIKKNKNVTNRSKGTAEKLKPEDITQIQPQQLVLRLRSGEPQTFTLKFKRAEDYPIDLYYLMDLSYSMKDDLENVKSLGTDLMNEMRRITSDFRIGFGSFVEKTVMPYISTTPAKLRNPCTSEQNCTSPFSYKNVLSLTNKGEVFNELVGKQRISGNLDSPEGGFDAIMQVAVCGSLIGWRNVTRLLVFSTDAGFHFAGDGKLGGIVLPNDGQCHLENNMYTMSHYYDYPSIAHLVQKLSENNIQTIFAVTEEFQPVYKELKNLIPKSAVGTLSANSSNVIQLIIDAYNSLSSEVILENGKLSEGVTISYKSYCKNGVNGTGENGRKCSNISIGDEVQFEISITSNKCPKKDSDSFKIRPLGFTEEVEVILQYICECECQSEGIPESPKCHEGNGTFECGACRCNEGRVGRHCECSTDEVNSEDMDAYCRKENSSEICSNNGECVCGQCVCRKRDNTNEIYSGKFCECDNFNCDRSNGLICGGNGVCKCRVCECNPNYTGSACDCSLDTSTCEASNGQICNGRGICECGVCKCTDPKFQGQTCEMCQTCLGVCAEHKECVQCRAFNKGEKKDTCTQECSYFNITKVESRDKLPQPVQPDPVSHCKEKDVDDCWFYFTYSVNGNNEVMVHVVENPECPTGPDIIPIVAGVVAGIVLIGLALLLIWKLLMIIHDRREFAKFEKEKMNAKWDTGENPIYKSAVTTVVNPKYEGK
Chain of Integrin beta-1 (Homo sapiens) + Integrin alpha-4 (Homo sapiens) (P13612 whole entry, looked up): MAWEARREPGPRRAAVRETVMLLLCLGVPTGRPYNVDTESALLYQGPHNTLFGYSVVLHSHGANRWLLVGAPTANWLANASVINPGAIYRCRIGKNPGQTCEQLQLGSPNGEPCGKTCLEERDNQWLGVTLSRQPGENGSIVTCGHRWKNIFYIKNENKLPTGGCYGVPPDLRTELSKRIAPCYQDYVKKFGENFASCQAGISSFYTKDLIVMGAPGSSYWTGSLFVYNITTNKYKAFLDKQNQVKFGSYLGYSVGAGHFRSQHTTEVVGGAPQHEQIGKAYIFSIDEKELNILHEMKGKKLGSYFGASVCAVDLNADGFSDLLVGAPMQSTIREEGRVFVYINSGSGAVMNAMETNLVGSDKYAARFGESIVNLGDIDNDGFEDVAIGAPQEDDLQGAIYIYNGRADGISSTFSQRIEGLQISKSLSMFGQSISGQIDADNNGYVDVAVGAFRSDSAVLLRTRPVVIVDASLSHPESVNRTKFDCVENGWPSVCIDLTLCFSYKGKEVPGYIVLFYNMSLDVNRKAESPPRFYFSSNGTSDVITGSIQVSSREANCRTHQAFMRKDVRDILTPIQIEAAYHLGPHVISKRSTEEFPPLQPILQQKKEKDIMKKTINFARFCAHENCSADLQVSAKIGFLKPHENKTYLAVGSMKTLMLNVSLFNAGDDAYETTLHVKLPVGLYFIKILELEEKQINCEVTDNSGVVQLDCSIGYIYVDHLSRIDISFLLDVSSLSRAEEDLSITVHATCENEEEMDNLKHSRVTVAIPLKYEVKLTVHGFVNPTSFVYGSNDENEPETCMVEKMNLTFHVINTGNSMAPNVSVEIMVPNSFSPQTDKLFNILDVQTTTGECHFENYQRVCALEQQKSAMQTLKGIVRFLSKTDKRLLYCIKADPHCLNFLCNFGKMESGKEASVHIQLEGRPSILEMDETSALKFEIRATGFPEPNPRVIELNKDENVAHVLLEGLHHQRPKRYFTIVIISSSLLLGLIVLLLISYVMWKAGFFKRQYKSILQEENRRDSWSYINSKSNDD

Assay [8] is described as follows: superoxide lowering in aged yeast cells, pilot screen, validation compound set (AID 2706;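 active = superoxide response below 65% of plate, a cut near 3 SD across the whole screen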;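 note: yeast exposed to compound for one week at 30 degrees C before staining; 100% = mean of all compound wells on the same plate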). The settings on record: S. cerevisiae aging, superoxide DHE fluorescence; at 10 µM; stronger effect = lower value.
In assay [9] the target is Beta-adrenergic receptor kinase 1 (Homo sapiens) (UniProt P25098). Description: GRK2 binders displacing RNA aptamer, biochemical, validation, human GRK2, bead flow cytometry (AID 488806;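 active = aptamer binding inhibition above 30%, about 3 SD of noise from non-fluorescent compounds; inactive = inhibition at or below 30%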). The settings on record: bead-bound GRK2, FAM-aptamer displacement, at 10 µM, stronger effect = higher value.
Chain of Beta-adrenergic receptor kinase 1 (Homo sapiens) (P25098 whole entry, looked up): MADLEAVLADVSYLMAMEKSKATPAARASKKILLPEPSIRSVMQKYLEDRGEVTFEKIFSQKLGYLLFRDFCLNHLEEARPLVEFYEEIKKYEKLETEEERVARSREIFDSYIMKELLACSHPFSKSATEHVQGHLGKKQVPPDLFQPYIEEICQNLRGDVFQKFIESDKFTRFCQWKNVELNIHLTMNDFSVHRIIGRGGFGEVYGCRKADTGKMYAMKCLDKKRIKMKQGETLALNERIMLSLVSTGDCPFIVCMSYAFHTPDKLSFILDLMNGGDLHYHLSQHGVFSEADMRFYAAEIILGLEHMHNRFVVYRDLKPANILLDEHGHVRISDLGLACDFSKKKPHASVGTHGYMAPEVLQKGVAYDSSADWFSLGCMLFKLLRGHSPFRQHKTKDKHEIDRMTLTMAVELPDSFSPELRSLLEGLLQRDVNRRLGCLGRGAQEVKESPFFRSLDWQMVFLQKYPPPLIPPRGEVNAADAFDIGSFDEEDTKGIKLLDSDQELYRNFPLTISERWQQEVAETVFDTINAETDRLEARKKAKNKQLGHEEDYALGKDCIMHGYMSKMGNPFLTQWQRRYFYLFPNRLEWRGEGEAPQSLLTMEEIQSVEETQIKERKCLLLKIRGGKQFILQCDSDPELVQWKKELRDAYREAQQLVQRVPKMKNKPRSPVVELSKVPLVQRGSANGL
For assay [10], the target named is Beta-2 adrenergic receptor (Homo sapiens) (UniProt P07550). Description: beta2AR agonists driving receptor internalization, pilot screen, cell-based, FAP fluorogen, flow cytometry, validation set (AID 504459;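 active = percent response above 42, roughly 3 SD of non-fluorescent test compounds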;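 note: agonist-driven loss of surface beta2AR via internalization measured by FAP dye flow cytometry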). The settings on record: Am2.2-beta2AR cells, FAP surface receptor flow cytometry; at 10 µM; stronger effect = higher value.
Chain of Beta-2 adrenergic receptor (Homo sapiens) (P07550 whole entry, looked up): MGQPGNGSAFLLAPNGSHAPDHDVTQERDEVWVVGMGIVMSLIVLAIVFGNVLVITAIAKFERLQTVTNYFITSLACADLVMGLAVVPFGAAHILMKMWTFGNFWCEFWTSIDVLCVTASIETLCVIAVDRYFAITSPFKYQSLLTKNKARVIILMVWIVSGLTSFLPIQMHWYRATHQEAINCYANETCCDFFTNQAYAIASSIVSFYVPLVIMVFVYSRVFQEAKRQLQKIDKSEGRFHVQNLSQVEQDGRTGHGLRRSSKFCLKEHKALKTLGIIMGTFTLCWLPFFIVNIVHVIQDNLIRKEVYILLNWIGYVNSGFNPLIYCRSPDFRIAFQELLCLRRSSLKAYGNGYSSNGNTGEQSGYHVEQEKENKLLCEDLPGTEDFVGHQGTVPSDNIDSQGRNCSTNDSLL
Assay [11] concerns the target AP-2 complex subunit beta (Homo sapiens) (UniProt P63010). Nature of the assay: inhibitors of arrestin peptide binding to AP2, pilot screen, biochemical, validation set, GST-AP2 beads, flow cytometry (AID 504541;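 active = inhibition above 54%, about 3 SD of non-fluorescent compounds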;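 note: AP2 carries R879A mutation and is captured from E. coli lysate; bead-bound FITC arrestin peptide fluorescence measuring arrestin peptide binding to AP2; 0% = DMSO wells and 100% = excess unlabeled arrestin peptide control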). The settings on record: FITC arrestin peptide, at 10 µM, stronger effect = higher value, AP2 beta2 appendage fragment, R879A mutant.
Assay [12] in a line: yeast V-ATPase proton transport modulators, S. cerevisiae, pHLuorin, HTS validation (AID 504600; in the data active = response above about 15%;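 note: plate controls were DMSO for no effect and reference compound for full effect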). The settings on record: S. cerevisiae pHLuorin cytosolic pH, at 10 µM, stronger effect = higher value.
Assay [13] concerns anti-desmoglein-3 scFv antibody binding to human DSG3. Nature of the assay: inhibitors of anti-DSG3 scFv binding to DSG3, pilot screen, biochemical, validation compound set, bead-based, flow cytometry (AID 588368;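 active = binding below the plate cutoff, the plate median minus 3 SD, with a reading above zero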;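 note: signal is the median channel fluorescence of bead-bound GFP antibody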). The settings on record: Protein G beads, DSG3-Fc, scFv-GFP binding, at 10 µM, stronger effect = lower value.
Assay [14] can be described thus: inhibitors of fungal efflux pumps CDR1, CDR2, MDR1, pilot screen, validation compound set, multiplex, phenotypic (AID 588506;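 active = efflux inhibition above 0.42, the validation set average plus 4 SD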;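 note: Nile Red retained in cells so higher fluorescence means more efflux inhibition; 0 = negative control wells and 1 = enniatin B 25 µM full block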). The settings on record: S. cerevisiae pump-expressing triplex, Nile Red efflux flow cytometry; at 10 µM; stronger effect = higher value; the pumps come from Candida albicans.
The target of assay [15] is ATP-binding cassette sub-family B member 6 (Homo sapiens) (UniProt Q9NP58). Nature of the assay: ABCB6 transporter inhibitors, pilot screen, K562-ABCB6 cells, flow cytometry, validation set (AID 588550;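 active = inhibition above the screen-wide mean plus 3 SD, about 51%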;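 note: 0% = DMSO wells and 100% = benzethonium chloride 70 µM positive control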). The settings on record: K562-ABCB6 porphyrin accumulation, 1 h, at 10 µM, stronger effect = higher value.
Chain of ATP-binding cassette sub-family B member 6 (Homo sapiens) (Q9NP58 whole entry, looked up): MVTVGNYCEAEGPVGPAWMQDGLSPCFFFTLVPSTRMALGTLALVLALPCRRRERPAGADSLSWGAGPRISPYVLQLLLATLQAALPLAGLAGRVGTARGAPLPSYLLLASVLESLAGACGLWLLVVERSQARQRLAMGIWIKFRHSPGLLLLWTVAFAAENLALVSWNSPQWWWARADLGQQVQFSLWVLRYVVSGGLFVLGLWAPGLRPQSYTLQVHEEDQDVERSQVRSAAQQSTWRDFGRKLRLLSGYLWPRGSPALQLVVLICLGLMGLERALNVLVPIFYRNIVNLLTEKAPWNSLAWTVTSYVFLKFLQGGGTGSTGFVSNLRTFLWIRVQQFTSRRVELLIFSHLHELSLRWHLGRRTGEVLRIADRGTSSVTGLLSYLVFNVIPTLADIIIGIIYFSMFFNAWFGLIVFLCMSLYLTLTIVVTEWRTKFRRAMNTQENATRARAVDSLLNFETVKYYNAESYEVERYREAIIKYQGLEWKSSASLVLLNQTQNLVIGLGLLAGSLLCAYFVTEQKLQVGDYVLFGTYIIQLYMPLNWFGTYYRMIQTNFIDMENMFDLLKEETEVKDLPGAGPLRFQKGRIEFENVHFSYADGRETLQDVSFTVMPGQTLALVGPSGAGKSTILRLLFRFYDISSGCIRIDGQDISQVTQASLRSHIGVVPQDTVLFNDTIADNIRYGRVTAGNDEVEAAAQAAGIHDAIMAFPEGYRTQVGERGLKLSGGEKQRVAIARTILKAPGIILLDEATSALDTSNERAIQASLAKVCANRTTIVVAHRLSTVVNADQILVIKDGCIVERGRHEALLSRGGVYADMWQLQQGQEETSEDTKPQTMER
A short description of assay [16]: promoters of myeloid differentiation in arrested cells, primary screen, cell-based, GFP/MAC1 double positive, flow cytometry, validation set (AID 588685;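 active = differentiation response of at least 50%, scaled between solvent and reference control, from cells with both markers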;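 note: compound exposure lasts four days before antibody staining and flow analysis; 0% = DMSO wells and 100% = 5 µM fulvestrant positive control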). The settings on record: ER-HoxA9 marrow cells, stronger effect = higher value, normalized: vehicle 0, fulvestrant 100.

Each structure is given as a SMILES string. Inconclusive results are not listed. Activity calls are given as the source filed them.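 Rule for the calls, unless noted: active = GFP response, as percent of the DMSO control, above the screen-wide mean plus 3 SD, about 139; inconclusive = no response measured because the compound's own fluorescence interfered; inactive = the rest.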

Chain of AP-2 complex subunit beta (Homo sapiens) (P63010 whole entry, looked up, the tested form may be a part, one chain of several): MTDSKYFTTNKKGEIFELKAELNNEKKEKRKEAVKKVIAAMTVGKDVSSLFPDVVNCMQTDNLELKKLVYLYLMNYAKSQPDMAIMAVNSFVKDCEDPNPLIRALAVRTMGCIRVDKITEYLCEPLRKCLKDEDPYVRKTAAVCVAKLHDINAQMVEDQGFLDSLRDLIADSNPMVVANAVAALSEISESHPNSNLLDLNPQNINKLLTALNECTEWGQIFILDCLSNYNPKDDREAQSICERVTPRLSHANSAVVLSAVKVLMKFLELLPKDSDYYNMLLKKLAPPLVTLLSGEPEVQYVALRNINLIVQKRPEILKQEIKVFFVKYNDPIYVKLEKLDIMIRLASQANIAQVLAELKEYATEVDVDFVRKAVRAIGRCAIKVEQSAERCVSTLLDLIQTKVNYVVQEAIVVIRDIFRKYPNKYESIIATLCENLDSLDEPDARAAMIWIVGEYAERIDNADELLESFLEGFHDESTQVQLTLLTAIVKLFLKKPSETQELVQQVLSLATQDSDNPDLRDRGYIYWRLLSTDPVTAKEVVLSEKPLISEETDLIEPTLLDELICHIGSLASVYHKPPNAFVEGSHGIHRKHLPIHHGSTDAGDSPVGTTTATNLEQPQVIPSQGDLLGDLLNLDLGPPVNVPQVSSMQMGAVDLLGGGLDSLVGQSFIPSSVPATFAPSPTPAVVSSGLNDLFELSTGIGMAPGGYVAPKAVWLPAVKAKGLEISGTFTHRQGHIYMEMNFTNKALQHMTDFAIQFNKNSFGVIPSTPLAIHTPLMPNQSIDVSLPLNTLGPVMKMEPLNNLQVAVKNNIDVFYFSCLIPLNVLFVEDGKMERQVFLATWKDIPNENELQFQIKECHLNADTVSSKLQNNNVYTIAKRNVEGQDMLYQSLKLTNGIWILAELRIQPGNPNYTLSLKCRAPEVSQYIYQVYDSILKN

Turning to `COc1ccccc1OS(=O)(=O)c1ccc(NC(C)=O)cc1`, in [1], the percent of DMSO control GFP is 87.1% (inactive). Further, the GFP response vs DMSO in assay [2] was 123% (inactive); in assay [4], 82.5% (inactive). In addition, in assay [3], the percent response of DMSO control is 101% (inactive). For the same compound, the GFP response, % of DMSO in [5] was 103% (inactive). This compound yielded a double positive events in assay [6] of 57.8%. For the same compound, the vesicle binding response in assay [6] was 65.7% (inactive). Moreover, the inhibition in assay [7] was 10.3% (inactive); in assay [11], -11.8% (inactive); in assay [15], 4% (inactive). In [8], the superoxide response (% of plate) was 97% (inactive). Also, the aptamer binding inhibition in assay [9] is 2% (inactive). Moreover, the values for the response in assay [10] and in [12] were -16.4% (inactive) and -0.65% (inactive), respectively. In addition, the binding (% of control) in assay [13] is 101% (inactive). In addition, the efflux inhibition (fraction of control) in [14] was -0.35 (inactive). Further, in assay [16], the differentiation response was -4.09% (inactive).
Turning to `O=C(CCc1ccccc1)Nc1ccccc1C(F)(F)F`, the percent of DMSO control GFP in assay [1] was 103% (inactive). Besides, the GFP response vs DMSO was 105% (inactive) in assay [2] and 94.7% (inactive) in assay [4]. In addition, the percent response of DMSO control in [3] is 107% (inactive). Further, in assay [5], the GFP response, % of DMSO was 103% (inactive). Further, the double positive events in assay [6] was found to be 64.1%. For the same compound, in assay [6], the vesicle binding response is 240% (inactive). In addition, the inhibition in [7] is 2.66% (inactive); in assay [11], -5.17% (inactive); in [15], -2% (inactive). The superoxide response (% of plate) in [8] was 96.3% (inactive). Moreover, the aptamer binding inhibition in assay [9] was 1% (inactive). For the same compound, the response was -5.39% (inactive) in [10] and 2.37% (inactive) in assay [12]. The binding (% of control) in assay [13] was 100% (inactive). Further, the efflux inhibition (fraction of control) in assay [14] was 0.18 (inactive). In [16], the differentiation response is 0.24% (inactive).
In the case of `CC(=O)[C@H]1[C@H](C#N)C[C@H]2[C@@H]3CC=C4C[C@@H](O)CC[C@]4(C)[C@H]3CC[C@@]21C`, the percent of DMSO control GFP in assay [1] is 92% (inactive). Further, the GFP response vs DMSO was 125% (inactive) in assay [2] and 85.8% (inactive) in assay [4]. Moreover, the percent response of DMSO control in [3] is 104% (inactive). The GFP response, % of DMSO in assay [5] was 88% (inactive). Besides, the double positive events in assay [6] is 62.5%. Moreover, the vesicle binding response in [6] is 112% (inactive). In addition, the results for the inhibition in assay [7], in [11] and in assay [15] were 19.1% (inactive), -10% (inactive) and 6% (inactive), respectively. For the same compound, in assay [8], the superoxide response (% of plate) is 104% (inactive). Besides, the aptamer binding inhibition in [9] was 11% (inactive). The response in [10] is 2.41% (inactive); in [12] it was 0% (inactive). The binding (% of control) in assay [13] is 103% (inactive). In [14], the efflux inhibition (fraction of control) was -0.28 (inactive). Besides, the differentiation response in assay [16] is -3.28% (inactive).
`COc1ccc2c(c1OC)C(C1c3c(cc4c(c3OC)OCO4)CCN1C)OC2=O` (stereo not drawn): the percent of DMSO control GFP in [1] was 107% (inactive). Besides, the GFP response vs DMSO is 93% (inactive) in [2] and 88.7% (inactive) in assay [4]. Moreover, the percent response of DMSO control in assay [3] is 121% (inactive). Besides, the GFP response, % of DMSO in assay [5] is 111% (inactive). In assay [6], this compound returned a double positive events of 60.6%. In assay [6], the vesicle binding response is 54.2% (inactive). Further, the inhibition in assay [7] was -23.3% (inactive); in assay [11] it was -1.99% (inactive); in [15] it was 6% (inactive). The superoxide response (% of plate) in assay [8] was 95.3% (inactive). The aptamer binding inhibition in [9] was 1% (inactive). In addition, the response in assay [10] was -7.53% (inactive); in assay [12], 2.98% (inactive). The binding (% of control) in [13] is 98.9% (inactive). Moreover, the efflux inhibition (fraction of control) in assay [14] is 0.02 (inactive). Besides, in assay [16], the differentiation response is -2.69% (inactive).
